Test [1] is described as follows: HepG2 liver cancer cell viability effects, profiling panel, resazurin fluorescence, 24 h, PK04 Diversity Set (AID 1172). The note with it: higher = more signal.
Test [2] can be described thus: basal S. cerevisiae growth modulation, no modifier, primary screen, OD600, strain BY4716, 24 h, basal condition (AID 1173). The note with it: OD600, 24 h, higher = more signal, called active from +8 up or from −8 down.
Test [3] can be described thus: MM1S myeloma cell viability, profiling panel, resazurin fluorescence, basal, 24 h, PK04 Diversity Set (AID 1174).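 Further: MM1S multiple myeloma cell line.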 The conditions noted are these: higher = more signal, called active from +8 up or from −8 down.
Test [4] addresses Dihydroorotate dehydrogenase (quinone), mitochondrial (Plasmodium falciparum (isolate 3D7)) (UniProt Q08210). Briefly: PfDHODH enzyme inhibitors, primary screen, biochemical, C-terminal His tag, absorbance 600 nm (AID 1175).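 Further: recombinant parasite enzyme with a five histidine tag at its C terminus.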 The conditions noted are these: DCIP absorbance 600 nm, higher = more signal, called active from +8 up or from −8 down.
Test [5] in a line: P. aeruginosa biofilm formation inhibitors, primary screen, strain PAO1, LB-PBS medium, absorbance 600 nm (AID 1176). The conditions noted are these: P. aeruginosa PAO1 growth/biofilm, A600, 12 h; higher = more signal.
Test [6] can be described thus: S. cerevisiae RM11-1a growth modifiers, primary screen, strain RM11-1a, OD600, basal, 24 h (AID 1177).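 Further: cultures grown under basal conditions with no added stressor.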 The conditions noted are these: OD600, 24 h, higher = more signal, called active from +8 up or from −8 down.
A short description of test [7]: E. coli acrAB mutant growth effects, primary screen, E. coli filamentation inducers, strain DRC39, OD650, 24 h (AID 1178).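 Further: growth measured as culture turbidity by optical density at 650 nm.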 The note with it: higher = more signal, called active from +8 up or from −8 down.
Test [8] can be described thus: E. coli acrAB mutant growth effects, primary screen, E. coli filamentation inducers, strain DRC39, OD650, 48 h (AID 1179).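 Further: screen aims at cell division blockers that make cells filament.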 The conditions noted are these: E. coli DRC39 delta-acrAB growth, higher = more signal, called active from +8 up or from −8 down.
Test [9] is described as follows: RPMI8226 myeloma cell viability, profiling panel, resazurin fluorescence, basal, 24 h, PK04 Diversity Set (AID 1180).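 Further: RPMI8826 multiple myeloma cell line at 5000 cells per well.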 The conditions noted are these: higher = more signal.
In test [10] the target is E3 ubiquitin-protein ligase XIAP (Homo sapiens) (UniProt P98170). The experiment in a line: XIAP binders, primary screen, biophysical, small-molecule microarray, fluorescence 635 nm (AID 1181).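 Further: score merges 667 nm emission and signal to noise over triplicate slides.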 The note with it: small-molecule microarray binding, higher = more signal.
Chain of E3 ubiquitin-protein ligase XIAP (Homo sapiens) (P98170 whole entry, looked up): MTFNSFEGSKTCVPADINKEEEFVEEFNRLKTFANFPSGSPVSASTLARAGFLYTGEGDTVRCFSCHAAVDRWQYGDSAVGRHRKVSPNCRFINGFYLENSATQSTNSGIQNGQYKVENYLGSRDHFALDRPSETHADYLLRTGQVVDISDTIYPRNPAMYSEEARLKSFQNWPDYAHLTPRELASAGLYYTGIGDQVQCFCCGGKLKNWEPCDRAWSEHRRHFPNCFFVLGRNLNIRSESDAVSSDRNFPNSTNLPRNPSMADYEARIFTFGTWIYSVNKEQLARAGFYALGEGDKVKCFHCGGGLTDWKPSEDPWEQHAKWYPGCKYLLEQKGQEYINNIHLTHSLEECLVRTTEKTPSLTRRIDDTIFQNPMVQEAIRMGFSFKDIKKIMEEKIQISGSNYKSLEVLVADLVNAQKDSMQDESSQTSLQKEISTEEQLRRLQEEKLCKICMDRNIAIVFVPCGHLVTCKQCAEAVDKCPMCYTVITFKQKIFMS
The test system of test [11] is XIP peptide (Xip251-270) binding. The experiment in a line: small-molecule binders of XIP peptide, primary screen, biochemical, small-molecule microarray, fluorescence 635/667 nm, 0.1 µg/mL protein (AID 1182). The note with it: fluorescent protein binding, 635 nm, higher = more signal, called active from +8 up or from −8 down.
A further test concerns XIP peptide (Xip251-270). The experiment in a line: small-molecule binders of XIP peptide, primary screen, biochemical, small-molecule microarray, fluorescence 635/667 nm, 0.5 µg/mL protein (AID 1183). The conditions noted are these: small-molecule microarray binding, fluorescence 635 nm; higher = more signal.
A short description of test [12]: Plasmodium falciparum growth inhibition, primary screen, strain 3D7, DAPI fluorescence, 100 nL (AID 1184).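 Further: parasites grown inside human red blood cells in medium with human serum.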 The conditions noted are these: P. falciparum 3D7 growth, 3 d, higher = more signal.
In test [13] the target is Homeobox protein Hox-A13 (Mus musculus) (UniProt Q62424). The experiment in a line: inhibitors of HoxA13-DNA binding, primary screen, biochemical, fluorescence polarization, labeled oligonucleotide (AID 1185). The note with it: 15 min, higher = more signal, called active from +8 up or from −8 down.
Chain of Homeobox protein Hox-A13 (Mus musculus) (Q62424 whole entry, looked up): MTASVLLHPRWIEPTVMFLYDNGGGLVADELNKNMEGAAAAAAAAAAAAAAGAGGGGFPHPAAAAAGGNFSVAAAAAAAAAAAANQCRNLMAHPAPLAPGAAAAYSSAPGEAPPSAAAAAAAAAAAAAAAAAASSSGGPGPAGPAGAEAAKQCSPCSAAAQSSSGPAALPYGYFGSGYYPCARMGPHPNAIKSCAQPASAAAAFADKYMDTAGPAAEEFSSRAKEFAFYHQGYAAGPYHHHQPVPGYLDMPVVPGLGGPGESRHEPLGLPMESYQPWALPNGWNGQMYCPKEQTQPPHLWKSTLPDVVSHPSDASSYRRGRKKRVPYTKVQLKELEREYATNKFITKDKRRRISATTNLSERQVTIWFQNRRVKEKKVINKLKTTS
Test [14] can be described thus: inhibitors of hydroxyurea-induced Chk1 phosphorylation, primary screen, imaging, HeLa, phospho-Chk1 antibody, percent positive cells (AID 1186). The note with it: hydroxyurea-induced phospho-Chk1 immunofluorescence imaging, higher = more signal.
Test [15] can be described thus: inhibitors of hydroxyurea-induced Chk1 phosphorylation, primary screen, imaging, HeLa, phospho-Chk1 nuclear intensity (AID 1187). The note with it: hydroxyurea-induced phospho-Chk1 immunofluorescence imaging, higher = more signal.

The source made the active and inactive calls. Unless noted, how the calls were made is not given here.

Chain of Dihydroorotate dehydrogenase (quinone), mitochondrial (Plasmodium falciparum (isolate 3D7)) (Q08210 whole entry, looked up): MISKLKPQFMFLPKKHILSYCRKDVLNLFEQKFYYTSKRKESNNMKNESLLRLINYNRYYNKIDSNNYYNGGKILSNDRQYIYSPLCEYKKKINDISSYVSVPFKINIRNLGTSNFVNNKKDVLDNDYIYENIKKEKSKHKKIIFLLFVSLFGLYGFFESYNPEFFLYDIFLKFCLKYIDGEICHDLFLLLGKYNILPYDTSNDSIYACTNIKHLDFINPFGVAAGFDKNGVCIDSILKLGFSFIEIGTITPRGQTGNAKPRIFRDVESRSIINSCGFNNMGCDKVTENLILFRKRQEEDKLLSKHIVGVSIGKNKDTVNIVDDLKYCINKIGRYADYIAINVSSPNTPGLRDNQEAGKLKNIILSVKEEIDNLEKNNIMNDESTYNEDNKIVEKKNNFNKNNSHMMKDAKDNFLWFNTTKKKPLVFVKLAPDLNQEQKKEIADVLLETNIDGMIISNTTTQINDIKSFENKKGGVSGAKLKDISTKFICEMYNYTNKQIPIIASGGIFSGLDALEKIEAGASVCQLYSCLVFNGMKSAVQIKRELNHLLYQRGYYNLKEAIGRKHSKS

Turning to `CCCC[C@H]1OB(O)C[C@H]2C1=C(C)Cn1c(=O)n(-c3ccccc3)c(=O)n12`, the z-score in test [1] was 0.916; in test [2] it was 0.422 (inactive); in test [3], -0.441 (inactive); in test [5], -0.638 (inactive); in [6] it was 0.218 (inactive); in [7] it was -0.13 (inactive). In addition, the z-score in test [8] is -0.605 (inactive); in test [9] it was 0.191; in [12] it was -2.15; in test [13], -0.581 (inactive); in [14], -0.705 (inactive); in test [15], -0.679 (inactive). The composite z-score in [4] was -0.0299 (inactive); in test [10], -0.0599; in test [11] it was -0.0734 (inactive); with XIP peptide (Xip251-270), 0.116.

Take `Oc1ccc2cc[n+](Cc3cccc(OC(F)(F)F)c3)cc2c1`: the z-score in [1] was -0.975; in test [2], 0.236 (inactive); in test [3] it was -0.304 (inactive); in test [5], 0.0061 (inactive); in [6], 0.585 (inactive); in test [7], 0.4 (inactive). The z-score in test [8] is 0.743 (inactive); in test [9], -1.07; in test [12], 0.233; in test [13], -3.08 (inactive); in test [14], -0.208 (inactive); in test [15], -0.16 (inactive). For the same compound, the composite z-score was -1.09 (inactive) in test [4], 0.202 in test [10], 0.143 (inactive) in [11] and 0.558 in the test with XIP peptide (Xip251-270).

With `C=C[C@H](C)[C@H](O)c1ccc(OCCO)cc1`, the z-score is 0.847 in [1]; -1.4 (inactive) in test [2]; 0.867 (inactive) in test [3]; 0.261 (inactive) in [5]; 0.349 (inactive) in test [6]; 0.74 (inactive) in [7]. Further, the z-score in test [8] was 0.715 (inactive); in test [9] it was -1.9; in test [12], -0.996; in test [13] it was -0.499 (inactive); in test [14], -0.82 (inactive); in test [15], -0.216 (inactive). The composite z-score in test [4] is 0.257 (inactive); in test [10], -0.115; in test [11], -0.199 (inactive); with XIP peptide (Xip251-270), -0.143.

On to `Cc1ccccc1/C=C/C=O`, for which the z-score was 0.779 in [1]; -1.94 (inactive) in test [2]; 0.971 (inactive) in test [3]; -0.0902 (inactive) in test [5]; -0.412 (inactive) in test [6]; 1.23 (inactive) in test [7]. Moreover, the z-score in test [8] was 1.45 (inactive); in [9] it was 1.36; in test [12] it was -0.198; in test [13], -0.848 (inactive); in [14], 0.133 (inactive); in test [15], 0.0525 (inactive). Moreover, the composite z-score in test [4] is -0.464 (inactive); in test [10] it was -0.141; in test [11] it was 0.958 (inactive); with XIP peptide (Xip251-270) it was 0.532.

As to `CCCC[C@@H]1C[C@H]1[C@@H](NC(=O)c1ccco1)c1ccccc1`, the z-score in [1] is 1.39; in [2], -3.05 (inactive); in test [3] it was 0.757 (inactive); in [5], -0.195 (inactive); in [6] it was 0.586 (inactive); in test [7], -0.9 (inactive). In addition, the z-score in test [8] was -0.569 (inactive); in [9] it was 0.0092; in test [12] it was -1.46; in [13], -2.46 (inactive); in test [14] it was 0.243 (inactive); in test [15], 0.428 (inactive). Also, the composite z-score in test [4] is -1.19 (inactive); in test [10], 0.171; in test [11], -0.153 (inactive); in the test with XIP peptide (Xip251-270) it was -0.041.

Take `O=C1OCCC/C=C\[C@H]2OC34C=CCN(CCN5CCOCC5)C(=O)[C@H]3N(CCO)C(=O)[C@@H]4C12` (stereo not given in full): the z-score was -0.881 in [1]; 0.0436 (inactive) in test [2]; -0.562 (inactive) in test [3]; -0.317 (inactive) in [5]; 1.05 (inactive) in test [6]; -1.12 (inactive) in [7]. The z-score in test [8] was -1.09 (inactive); in [9] it was -0.654; in test [12], -1.22; in test [13], -5.83 (inactive); in [14] it was -0.225 (inactive); in test [15], 0.264 (inactive). In addition, the composite z-score in test [4] is 0.71 (inactive); in [10], 0.685; in [11], 0.489 (inactive); in the test on XIP peptide (Xip251-270), -0.979.

Regarding `O=c1cccc(-c2ccccc2)o1`, the z-score in [1] was 0.123; in [2], -5.07 (inactive); in [3], 0.0841 (inactive); in [5], 0.421 (inactive); in test [6], 0.434 (inactive); in test [7], -0.438 (inactive). Also, the z-score is 0.0997 (inactive) in test [8]; -0.156 in test [9]; 0.495 in [12]; -1.85 (inactive) in test [13]; 0.403 (inactive) in [14]; 0.0838 (inactive) in test [15]. For the same compound, the composite z-score in test [4] was -0.403 (inactive); in test [10], 0.045; in [11] it was -0.724 (inactive); in the test on XIP peptide (Xip251-270) it was 0.765.

For the compound `C=CCC(OC(C)=O)[C@@H]1[C@@H](N(Cc2cc3ccccc3o2)C(=O)c2ccc(-c3ccccc3)cc2)c2cc(OCCCO)ccc2N1C(=O)Cc1ccc2ccccc2c1` (stereo not given in full), the z-score in test [1] was -0.795; in test [2], 0.692 (inactive); in test [3], 0.548 (inactive); in test [5] it was 0.0793 (inactive); in [6], 0.854 (inactive); in [7], 1.15 (inactive). The z-score is 0.682 (inactive) in test [8]; 1.13 in test [9]; -0.835 in test [12]; -0.738 (inactive) in test [13]; 0.485 (inactive) in [14]; 0.467 (inactive) in [15]. For the same compound, the composite z-score is 0.22 (inactive) in test [4], -0.239 in test [10], -0.317 (inactive) in [11] and -0.269 in the test with XIP peptide (Xip251-270).

Consider `CC(C)[C@H]1COC(=O)N1C(=O)[C@H]1[C@@H](c2ccccc2)N(c2ccccc2)O[C@@H]1C`, for which the z-score in test [1] was 0.701; in test [2], -1.42 (inactive); in test [3] it was 0.517 (inactive); in test [5], 0.0694 (inactive); in test [6], 1.46 (inactive); in test [7], 0.166 (inactive). Also, the z-score was 0.703 (inactive) in test [8]; 1.41 in [9]; 0.0321 in [12]; -3.46 (inactive) in [13]; -0.965 (inactive) in [14]; -1.2 (inactive) in test [15]. In addition, the composite z-score in [4] was -0.656 (inactive); in test [10], 0.0785; in test [11], 0.223 (inactive); in the test on XIP peptide (Xip251-270) it was 0.267.

`Cn1c2c(c3ccccc31)C(=O)C1NC2C=CC1(C)C(=O)OCc1ccccc1` (stereo not given): the z-score in test [1] is 0.0885; in test [2], 0.272 (inactive); in [3], -1.35 (inactive); in [5], -0.253 (inactive); in test [6], -0.128 (inactive); in [7], -1.33 (inactive). Moreover, the z-score in test [8] was -1.06 (inactive); in test [9], -1.2; in test [12], -0.502; in test [13], -3.9 (inactive); in test [14], -0.3 (inactive); in [15], -0.512 (inactive). Moreover, the composite z-score in test [4] was -0.296 (inactive); in test [10] it was 0.0546; in test [11], -0.605 (inactive); in the test with XIP peptide (Xip251-270) it was -0.416.

(Values after PubChem BioAssay.)
